Molecules are shown by their SMILES. Activity calls are given as the source filed them.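 How the source made its calls: active means average half-effect concentration of 10 µM or less in every one of the four cell panels; inactive means the rest.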

This test relates to HL-1. In words: protection of cardiomyocytes from stress damage, SAR follow-up, cell-based, panel, H9c2 and HL-1, H2O2, 2-deoxyglucose, ATP luminescence (AID 651642). The following applies: H9c2/HL-1 cardiomyocyte 2-deoxyglucose damage, mean of runs, with 2-deoxyglucose.
On to `COc1ccc2c(c1OC)C(=O)N1c3ccccc3C(=O)N(Cc3ccccc3F)C21` (stereo not drawn), for which the result was active.

Turning to `COc1cc(-c2cc(C(=O)NCC(=O)Nc3cccc(C(C)=O)c3)c3cc(C)ccc3n2)cc(OC)c1OC`, the compound was classed as inactive.

Turning to `COc1ccc2c(c1OC)C(=O)N1c3ccccc3C(=O)N(Cc3c(Cl)cccc3Cl)C21` (stereo not drawn), the outcome was inactive.

`CCOC(=O)c1cccc(NC(=O)c2cc(-c3cc(OC)c(OC)c(OC)c3)nc3ccccc23)c1`: the compound was classed as inactive.

Turning to `COc1cc(-c2cc(C(=O)NCC(=O)Nc3cccc(C(C)=O)c3)c3cc(Br)ccc3n2)cc(OC)c1OC`, the call was active.

Take `COc1cc(-c2cc(C(=O)Nc3cccc(C(C)=O)c3)c3cc(C)ccc3n2)cc(OC)c1OC`: the compound was called inactive.

Turning to `COc1cc(-c2cc(C(=O)Nc3cccc(C(C)=O)c3)c3cccc(Cl)c3n2)cc(OC)c1OC`, the call was inactive.

With `COc1ccc(NC(=O)CNC(=O)c2cc(-c3cc(OC)c(OC)c(OC)c3)nc3ccccc23)cc1`, the result was active.

With `COc1ccccc1CN1C(=O)c2ccccc2N2C(=O)c3c(ccc(OC)c3OC)C12` (stereo not drawn), the call was active.

Regarding `COc1cc(-c2cc(C(=O)Nc3cccc(C(=O)N4CCOCC4)c3)c3ccccc3n2)cc(OC)c1OC`, the call was inactive.

For `COc1cc(-c2cc(C(=O)Nc3cccc(C(=O)N(C)C)c3)c3ccccc3n2)cc(OC)c1OC`, the call was inactive.

As to `CCOC(=O)c1cccc(NC(=O)c2cc(-c3cc(OC)c(OC)c(OC)c3)nc3ccc(OC)cc23)c1`, the compound was called inactive.

Consider `CCOC(=O)c1ccc(NC(=O)c2cc(-c3cc(OC)c(OC)c(OC)c3)nc3ccccc23)cc1`, for which the result was inactive.

Turning to `COc1cc(-c2cc(C(=O)NCC(=O)Nc3cccc(C(C)=O)c3)c3cc(F)ccc3n2)cc(OC)c1OC`, the compound was called active.

Consider `COc1cc(-c2cc(C(=O)Nc3cccc(C(=O)O)c3)c3ccccc3n2)cc(OC)c1OC`, for which the call was inactive.

Turning to `COc1cc(-c2cc(C(=O)Nc3cccc(C(C)=O)c3)c3cc(Br)ccc3n2)cc(OC)c1OC`, the compound was called inactive.

Regarding `CCOC(=O)c1cccc(NC(=O)c2cc(-c3cc(OC)c(OC)c(OC)c3)nc3ccc(Br)cc23)c1`, the outcome was inactive.

On to `CCOC(=O)c1cccc(NC(=O)CNC(=O)c2cc(-c3cc(OC)c(OC)c(OC)c3)nc3c(Cl)cccc23)c1`, for which the outcome was inactive.
